According to PubChem BioAssay (NCI):
About 83,000 compounds went through this panel and 20% of them were active in at least one assay; those are over-represented in the sample as a whole.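 Percent growth is the endpoint: 0 to 100 indicates growth inhibition (40 means 60% inhibition), 0 means no net growth, and negative values indicate cell death.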 Values without a mark were called inactive. The source made the active and inactive calls. How the source made its calls: active means growth percent below 10; inactive means the rest.

What was measured:
Experiment in all cases: NCI-60 one-dose screen, 48 h (100 = growth as untreated, 0 = no growth, -100 = all killed)
Settings in all cases: 10 µM unless noted
SK-MEL-2 melanoma = tested on: SK-MEL-2 melanoma
EKVX NSCLC = tested on: EKVX NSCLC
SN12C renal = tested on: SN12C renal
UO-31 renal = tested on: UO-31 renal
TK-10 renal = tested on: TK-10 renal
ACHN renal = tested on: ACHN renal
CAKI-1 renal = tested on: CAKI-1 renal
A498 renal = tested on: A498 renal
CCRF-CEM leukemia = tested on: CCRF-CEM leukemia
MOLT-4 leukemia = tested on: MOLT-4 leukemia
SR leukemia = tested on: SR leukemia
RPMI-8226 leukemia = tested on: RPMI-8226 leukemia
OVCAR-8 ovarian = tested on: OVCAR-8 ovarian
OVCAR-5 ovarian = tested on: OVCAR-5 ovarian
OVCAR-4 ovarian = tested on: OVCAR-4 ovarian
SK-OV-3 ovarian = tested on: SK-OV-3 ovarian
IGROV1 ovarian = tested on: IGROV1 ovarian
OVCAR-3 ovarian = tested on: OVCAR-3 ovarian
HS 578T breast = tested on: HS 578T breast
NCI/ADR-RES ovarian = tested on: NCI/ADR-RES ovarian

Compound	growth (SK-MEL-2 melanoma)	growth (EKVX NSCLC)	growth (SN12C renal)	growth (UO-31 renal)	growth (TK-10 renal)	growth (ACHN renal)	growth (CAKI-1 renal)	growth (A498 renal)	growth (CCRF-CEM leukemia)	growth (MOLT-4 leukemia)	growth (SR leukemia)	growth (RPMI-8226 leukemia)	growth (OVCAR-8 ovarian)	growth (OVCAR-5 ovarian)	growth (OVCAR-4 ovarian)	growth (SK-OV-3 ovarian)	growth (IGROV1 ovarian)	growth (OVCAR-3 ovarian)	growth (HS 578T breast)	growth (NCI/ADR-RES ovarian)
CCOc1ccc(C(=O)NC(=S)Nc2ccc(S(N)(=O)=O)cc2)cc1	104% [100 µM]	101% [100 µM]	100% [100 µM]	77.9% [100 µM]	92.6% [100 µM]	101% [100 µM]	87.9% [100 µM]	96.6% [100 µM]	101% [100 µM]	110% [100 µM]	97.7% [100 µM]	102% [100 µM]	89% [100 µM]	103% [100 µM]	84.7% [100 µM]	102% [100 µM]	96.4% [100 µM]	97.9% [100 µM]	89.2% [100 µM]	102% [100 µM]
COc1ccc(-c2ccc(SCC(=O)Nc3ccc(S(N)(=O)=O)cc3Br)nn2)cc1	68.9%	78%	88.4%	88.3%	116%	86.7%	63.1%	89.8%	98.7%	93.7%	92.7%	85.8%	48.7%	99.6%	38%	62.3%	105%	98.3%	44.8%	95.3%
CCCCc1c(Nn2cnnn2)no[n+]1[O-]	80.1%	54.2%	42.4%	28.4%	96.5%	54.9%	39.5%	79.2%	31.6%	23%	36.9%	45.8%	42.1%	83.2%	55%	88.8%	35.8%	51.4%	58.6%	58.2%
C#CCOc1cc(N(CC)CC)ccc1C(C(=O)NC(C)(C)C)N(C(=O)C1CCc2cc(F)ccc2O1)c1ccccc1F (stereo not given)	-39.4% (active)	44.5%	43.7%	23.3%	45%	18.7%	22.4%	33.3%	31.8%	5.25% (active)	16.3%	18%	31.7%	57.7%	43.4%	39.6%	54%	33.1%	68.7%	42.5%
COc1ccc(NC(=O)[C@H](CO)NC(=O)OC(C)(C)C)cc1C(=O)Nc1cccc(C2CC(=O)c3c(cc(OC)c(OC)c3OC)O2)c1 (stereo not given in full)	53.1%	81.2%	49%	40.4%	103%	56.2%	38.6%	105%	23.3%	16.2%	25.3%	23%	26.3%	113%	57.7%	87.8%	43.1%	47.7%	53.6%	71.6%
Cc1occc1C(=O)NN1C(=O)/C(=C/C=C/c2ccc([N+](=O)[O-])o2)SC1=S	-71.8% (active)	-52.1% (active)	-88.1% (active)	-96.3% (active)	-49.7% (active)	-100% (active)	-59.7% (active)	95.3%	0.965% (active)	5.26% (active)	5.76% (active)	-8.57% (active)	-53.9% (active)	-93.3% (active)	-85% (active)	20.1%	-87.6% (active)	-100% (active)	19.4%	-6.81% (active)
Cn1cc(-c2cc(N)n3nc(-c4cn(C)c5ncc(Br)cc45)cc3n2)c2cc(Br)cnc21	39.5%	85.1%	12.4%	45.8%	-10.2% (active)	1.23% (active)	56.6%	114%	3.66% (active)	-54.3% (active)	-35.1% (active)	5.51% (active)	14.6%	70%	-47.3% (active)	104%	43.5%	-68% (active)	55.1%	14.9%
O=C(COc1ccc(NC(=O)Nc2ccc(Cl)c(Cl)c2)cc1)N=Nc1c(O)[nH]c2ccc([N+](=O)[O-])cc12	48.7%	85.6%	52.6%	85.3%	113%	77.8%	72%	98.2%	30.4%	28%	25.5%	55.4%	78.1%	74.4%	75.2%	95.2%	74.4%	56.8%	57.4%	100%
CCN1C(=O)/C(=N\N=C(/C)c2ccc3c(c2)Nc2ccccc2S3)c2cc(Cl)ccc21	70.8%	40.1%	58.9%	56.6%	72.1%	24.6%	48.1%	60.1%	50.8%	37.4%	60.8%	48%	68.1%	83.7%	41.6%	108%	69.9%	55.6%	80%	68.8%
C#CCOc1cc(N(CC)CC)ccc1C(C(=O)NC(C)(C)C)N(C(=O)C1CCc2cc(F)ccc2O1)c1ccc(Br)cc1 (stereo not given)	110%	55.3%	76.9%	51%	116%	83.2%	58.7%	135%	63.6%	21.8%	54%	44.7%	89.3%	87.1%	82.3%	95.3%	80.2%	107%	88.3%	89.4%
O=c1oc2ccccc2cc1-c1csc(N2N=C(c3ccccc3)CC2c2ccc(N3CCOCC3)cc2)n1 (stereo not given)	101%	96.1%	107%	73.8%	159%	99.2%	90.6%	153%	96.6%	95.9%	94.5%	102%	104%	132%	105%	69.9%	123%	117%	105%	105%
COc1ccc(/C=C/c2nc3ccccc3nc2Nc2cccc(C)c2)cc1	102%	89%	92.7%	78.4%	173%	98.3%	72.9%	118%	98.7%	82.7%	85.8%	95.7%	98%	108%	91.6%	95.9%	82.1%	104%	92.3%	105%
CN(C)CCOc1ccc(C(=O)C2[C@H](c3ccc(Cl)cc3)[C@@H](c3ccccc3)NC23C(=O)Nc2ccccc23)cc1 (stereo not given in full)	112%	77.2%	69.1%	59%	117%	88.3%	58%	112%	86.3%	-32.8% (active)	-18% (active)	49.7%	88.1%	85.8%	70.6%	121%	80.2%	73.2%	77.4%	86.4%
O=C(CCN1C(=O)/C(=C/c2ccc(F)cc2)SC1=S)N1CCOCC1	65.9%	87.2%	53%	51.1%	85.6%	63.6%	88.4%	72.5%	66.6%	84%	35%	52.2%	80.9%	79.1%	55.5%	91.5%	85.6%	78.7%	89%	78.2%
CC(C)c1sc(NC(=O)c2cc(NC(=O)c3cc(NC(=O)c4cscn4)cn3C)cn2C)nc1C(=O)NCCCN(C)C	-79.4% (active)	27%	19.1%	85%	85.3%	98.7%	91%	113%	1.16% (active)	5.49% (active)	-8.69% (active)	94.5%	2.77% (active)	10.5%	18.7%	-14.5% (active)	13.3%	3.57% (active)	23.3%	103%
Cc1ccc([C@H]2C(C(=O)c3ccc(Cl)cc3)C3(N[C@@H]2c2ccccc2)C(=O)Nc2ccc(Br)cc23)cc1 (stereo not given in full)	60.2%	65.3%	4.02% (active)	38.6%	91.6%	47%	44%	101%	68.7%	8.72% (active)	2.24% (active)	40.7%	66.4%	73.2%	56.3%	79.4%	60.1%	64%	83.2%	55.5%
